High-throughput results (PubChem BioAssay)
Pf growth 96h: Primary qHTS for delayed death inhibitors of the malarial parasite plastid, 96 hour incubation | Potency, µM (titrated, usually from 28.7 µM), for the others: at the top dose activity change, negative = inhibition, usual class: inhibitors | AID 504834, 2011 | P. falciparum luciferase reporter growth, 96 h | 320,000 tested, 6.9% active; further: potency means the concentration at half of the fitted maximal effect; on the % scale 0 is the no-effect control and ±100 the full control effect
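96 h incubation, 37 C, 5% CO2, of luciferase-reporter P. falciparum-infected RBCs (2% hematocrit, 0.05% parasitemia final) with test compounds; endpoint luminescence.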
LmPK inh: qHTS Assay for Inhibitors of Leishmania Mexicana Pyruvate Kinase (LmPK). AID 1721, 2009. Potency, µM (top dose mostly 57.5 µM), without a hit: top-dose activity change, negative = inhibition, usual class: inhibitors. purified LmPK, Kinase-Glo ATP luminescence, 1 h. 290,000 tested, 0.37% active; further: potency means the concentration at half of the fitted maximal effect; on the % scale 0 is the no-effect control and ±100 the full control effect
Target sequence (Q27686 whole entry, looked up): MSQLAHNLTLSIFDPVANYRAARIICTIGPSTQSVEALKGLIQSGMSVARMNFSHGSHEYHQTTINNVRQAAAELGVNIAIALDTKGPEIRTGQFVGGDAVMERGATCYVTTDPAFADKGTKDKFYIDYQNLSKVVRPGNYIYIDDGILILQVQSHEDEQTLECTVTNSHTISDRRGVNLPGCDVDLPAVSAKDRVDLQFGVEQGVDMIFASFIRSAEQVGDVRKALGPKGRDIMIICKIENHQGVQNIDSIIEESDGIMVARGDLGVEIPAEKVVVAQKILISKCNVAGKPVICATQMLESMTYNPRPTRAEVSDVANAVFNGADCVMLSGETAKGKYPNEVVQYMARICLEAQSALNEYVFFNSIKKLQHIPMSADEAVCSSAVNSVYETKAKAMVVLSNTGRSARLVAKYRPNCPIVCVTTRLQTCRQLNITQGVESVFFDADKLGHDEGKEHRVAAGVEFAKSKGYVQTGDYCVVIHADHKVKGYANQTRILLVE
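In 50 mM imidazole pH 7.2 with 7 mM MgCl2, LmPK (0.1 nM) turned over PEP (0.5 mM) and ADP (0.1 mM) for 1 h at room temperature. Luciferase read-out of ATP.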
Pf growth 48h: Primary qHTS for delayed death inhibitors of the malarial parasite plastid, 48 hour incubation | Potency, µM (top dose mostly 28.7 µM), for the others: at the top dose activity change, negative = inhibition, most hits filed as inhibitors | P. falciparum luciferase growth in erythrocytes, 48 h | AID 504832, 2011 | 310,000 tested, 5.9% active; further: potency means the concentration at half of the fitted maximal effect; on the % scale 0 is the no-effect control and ±100 the full control effect
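Growth was read as firefly luciferase luminescence after a 48 h, 37 C, 5% CO2 exposure of compounds to reporter-bearing P. falciparum cultures (0.1% parasitemia, 2% hematocrit final) in Albumax-supplemented RPMI 1640.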
Shiga inhibitor: A qHTS for Small Molecule Inhibitors of Shiga Toxin; Vero cells, Shiga toxin protein synthesis inhibition reporter; inhibition, % at 38.7 µM; 290,000 tested, 9.2% active; AID 2315, 2010; in the data active means inhibition mostly above about 28%, no sharp cut-off; inactive means mostly below about 43%; further: 0% is about no effect
CHX counter: Cycloheximide Counterscreen for Small Molecule Inhibitors of Shiga Toxin; AID 2314, 2010; max response, %; cell reporter, cycloheximide protein synthesis inhibition counterscreen; 300,000 tested, 12% active; in the data active means max response mostly above about 13%, no sharp cut-off; inactive means mostly below about 14%; further: read at 38.3 µM for the half of the compounds with a filed dose; 0% is about no effect
Active calls of the source: *; ? = inconclusive; . = no result shown; + = active, no number; [ ] = another dose, or the depositor's remark. Shown are actives, neighbours in structure and some others; about 22% of the full set was active somewhere. Unless noted, the call rests on the fitted dose curve; in most records, active means well fitted inhibition curve with a large enough effect; inconclusive means small, poorly fitted or top-dose-only effect, or another doubt; inactive means no such curve, though single readings can be large or run the other way.

SMILES | Pf growth 96h | LmPK inh | Pf growth 48h | Shiga inhibitor | CHX counter
Oc1ccccc1/C=N/NC(=S)NC1CC2CCC1C2 (configuration not stated) | 1.3µM* | 6% | 3.7µM* | 45* | 32*
O=C(Nc1ccc(Br)cc1)c1ccc(CSC2=NCCS2)cc1 | ? | 5% | 42% | 80* | 61*
CCCCOC(=O)Nc1nc2ccccc2s1 | 98% | -4% | 362% | 69* | 26*
Cc1ccc(CN2CCN(Cc3ccccc3C(F)(F)F)CC2)cc1 | 35% | -5% | . | -2 | 1
ClC(Cl)Cl | -1% | . | -3% | . | .
Nc1c(-c2cccc(Cl)c2)cnc2c(-c3ccccc3)cnn12 | 257% | 7% | 196% | 64* | 45*
CCN(C(=O)CSc1nc2cc(S(=O)(=O)N(CC)CC)ccc2o1)C1CCS(=O)(=O)C1 (configuration not stated) | ? | -4% | ? | 6 | -2
COc1ccc(NC(=O)C2CCN(S(C)(=O)=O)CC2)cc1 | . | -8% | -10% | 8 | 5
Nc1c(C(=O)NCCN2CCOCC2)c2nc3ccccc3nc2n1-c1ccc2c(c1)OCO2 | 2.9µM* | 5% | ? | 30 | -1
Cc1ccc(C(=O)Nc2sc3c(c2C(=O)O)CCCCC3)o1 | ? | ? | -12% | 54* | 37*
O=C(Cn1c2ccc(F)cc2c2nc3n(c(=O)c21)CCS3)Nc1ccc(Cl)cc1F | 0% | -1% | ? | -10 | -1
Cc1cccc(C)c1NC(=O)CN(C)C(=O)c1ccc2nc[nH]c2c1 | 9% | . | 27% | . | .
NC(=O)c1nc(C(=O)N2CCN(c3ccccc3)CC2)c2ccccc2n1 | 62% | . | 52% | . | .
CCN(CC(=O)Nc1ccc(C)c(F)c1)CC(=O)NC(C)(C)C | 0% | -3% | -16% | -16 | -3
COC(=O)c1sccc1NC(=O)CC1C(=O)NCCN1C(=O)c1ccccc1 (configuration not stated) | 8% | 5% | -1% | -10 | 13*
CCc1ccc(S(=O)(=O)Nc2nccs2)cc1 | ? | -1% | 7% | -8 | 1
CC(C)N(Cc1ccccc1)C(=O)CN1C(=O)COc2ccc(S(=O)(=O)NC3CCCC3)cc21 | ? | 1% | 5.2µM* | 1 | -2
C/C(=N\N1CCCCC1c1cccnc1)c1c(O)n(C2CCCCC2)c(=S)[nH]c1=O (configuration not stated) | 3.3µM* | 0% | 9.3µM* | -7 | -4
O=C(NC(=S)NC1C2CC3CC(C2)CC1C3)c1ccccc1 (configuration not stated) | 10µM* | -7% | 32% | 49* | 18*
O=C(N/N=C/c1ccccc1Cl)c1n[nH]c2c1CCCC2 | 5% | ? | -15% | 54* | 92*
Clc1ccc(/C=N/N2CCN(Cc3ccccc3Cl)CC2)cc1 | 1% | 7% | -4% | -4 | 9
CC(O)CN=c1cc(-c2ccccc2)oc2ccc(Cl)cc12 (configuration not stated) | ? | 2% | ? | 77* | 55*
CCOC(=O)c1cnc(Nc2nc3ccccc3o2)nc1C | 157% | 14µM* | . | 68* | 36*
O=C(Nc1ccc(-c2ccc([N+](=O)[O-])cc2)cc1)c1ccccc1F | 10% | -4% | 26% | 12 | 16
O=C(Nc1nnc(C2=COCCO2)o1)c1ccc([N+](=O)[O-])cc1 | ? | 2% | ? | -10 | -1
SMILES | Pf growth 96h | LmPK inh | Pf growth 48h | Shiga inhibitor | CHX counter
CC1CN(C(=O)Nc2ccc3snnc3c2)c2ccccc21 (configuration not stated) | 9% | 6% | 20% | 36* | 27*
Cc1oc(-c2ccc(Cl)cc2)nc1CS(=O)CC(=O)NCCCN1CCOCC1 (configuration not stated) | ? | 0% | 1% | 11 | -2
CN1C(=O)/C(=C/c2cccc(Cl)c2)Sc2ccc(C(=O)N3CCOCC3)cc21 | ? | 5% | ? | -8 | -1
COc1ccc(NC(=O)CS(=O)(=O)c2cn(CC(=O)N3CCOCC3)c3ccccc23)cc1OC | 7.4µM* | -1% | -23% | -9 | -2
CCC(/C=C1\Sc2ccc(OC)cc2N1CCO)=C\c1sc2ccc(OC)cc2[n+]1CCO | 7.4µM* | 14µM* | 0.59µM* | -3 | -5
COc1nc(NCCC2=CCCCC2)nc(OC)n1 | ? | -2% | 10µM* | 6 | 12
Cc1c(Cl)cccc1NC(=S)NCCC(C)C | -20% | 4% | -23% | -7 | -2
Cc1ccc(C2=NC(C)(C)N=C2SCC(=O)Nc2ccc(Cl)cc2)cc1 | 4.1µM* | 1% | . | 4 | 0
Cc1ccc(N)c(C(=O)c2ccc(Br)cc2)c1 | -7% | 7% | 29% | 30 | 25
Cc1cc(C(F)F)n2nc(C(=O)Nc3sc4c(c3C#N)CCC(C)C4)nc2n1 (configuration not stated) | -58% | 0% | 21% | -14 | -6
O=C(Oc1ccc(F)cc1C(=O)/C=C/c1cccs1)c1cccc([N+](=O)[O-])c1 | ? | 2% | ? | 49* | 17
CCOc1cc(/C=N/Nc2ncc(C)c(=O)[nH]2)ccc1O | 28% | 2% | -28% | 12 | 8
Cc1ccc(CN(C(=O)c2cc3ccccc3oc2=O)C2CCS(=O)(=O)C2)cc1 (configuration not stated) | -20% | -13% | 1% | 73* | 39*
COc1cccc(NC(=S)N/N=C2/CCCCc3ccccc32)c1 | ? | 8% | ? | 55* | 42*
O=C1COc2ccc(S(=O)(=O)N3CCN(c4ccccc4F)CC3)cc2N1 | 69% | -2% | -17% | -3 | -10
COc1ccc(CN2CCNC(=O)C2CC(=O)NCCN2CCCCC2=O)c(F)c1 (configuration not stated) | 2% | -5% | 31% | -5 | -3
CC(=O)c1ccc(-n2nncc2-c2ccc([N+](=O)[O-])cc2)cc1 | ? | 7% | 322% | 8 | 12
Clc1ccccc1N/N=C/c1ccc2c(c1)OCO2 | 405% | ? | 200% | 115* | 76*
O=C(Nc1ccccc1F)Oc1cccc(OC(=O)Nc2ccccc2F)c1 | 145% | ? | 127% | 101* | 45*
